These results are taken from PubChem BioAssay (NCATS).

Records with an inconclusive call do not appear. Unmarked numbers belong to inactive results. Activity calls are given as the source filed them. Calls come from the whole dose curve; as a rule, active = well fitted activation curve with a large enough effect; inconclusive = small, poorly fitted or top-dose-only effect; inactive = no such curve, though single readings can be large or run the other way.
Potency is the fitted concentration of half-maximal effect.

Chain of Cellular tumor antigen p53 (Homo sapiens) (P04637 whole entry, looked up): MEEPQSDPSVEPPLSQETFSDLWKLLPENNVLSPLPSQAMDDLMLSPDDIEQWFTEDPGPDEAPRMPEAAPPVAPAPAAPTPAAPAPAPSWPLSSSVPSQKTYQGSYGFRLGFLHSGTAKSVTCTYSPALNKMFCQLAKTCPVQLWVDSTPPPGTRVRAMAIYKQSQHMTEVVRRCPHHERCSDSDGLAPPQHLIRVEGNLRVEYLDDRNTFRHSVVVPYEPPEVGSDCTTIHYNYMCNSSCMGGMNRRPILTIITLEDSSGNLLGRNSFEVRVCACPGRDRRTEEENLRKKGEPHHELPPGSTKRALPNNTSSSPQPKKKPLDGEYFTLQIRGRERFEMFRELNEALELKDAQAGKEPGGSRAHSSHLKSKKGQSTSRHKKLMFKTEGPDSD

This assay has as its target Cellular tumor antigen p53 (Homo sapiens) (UniProt P04637). In words: Primary qHTS for small molecule compounds that upregulate eGFP-tagged delta133p53alpha (in N-terminal) cells. (AID 2060322).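 For activation: cells pre-induced with doxycycline then dosed without doxycycline; series mostly up to about 56 µM; 0% = DMSO vehicle and 100% = reference activator.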 Note: nearly all actives have a fitted effect of over 75% in size. To be noted: NCI-H358 eGFP-delta133p53alpha fluorescence, 24 h; activation: hits give high values. The procedure, abridged:
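NCI-H358 cells pre-induced 24 h with 10 ng/ml doxycycline for eGFP-delta133p53alpha, plated dox-free and exposed 24 h at 37C to titrated compounds. Fixed, Hoechst-stained; gated GFP peak intensity by laser scanning cytometry, normalized to DMSO (0%) and 57.5 uM 5-azacytidine (100%).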
A general note: In qHTS, concentration-response curves come from the screen itself.
`Cc1c(-c2ccccc2)oc2c(C(=O)OCCN3CCCCC3)cccc2c1=O`: the activation is -16.7%. Same read-out and setting: as for `CNCC[C@@H](Oc1ccccc1C)c1ccccc1`, the figure is -17.6%. Still for that read-out and setting: as for `OC[C@]1(O)OC[C@@H](O)[C@H](O)[C@@H]1O`, the figure is -16.7%; as for `CCCOC(=O)c1ccc(O)cc1`, -10%. Regarding `Cc1nc(NC(=O)N2CCC[C@@H]2C(N)=O)sc1-c1csc(C(C)(C)C)n1`, the activation is -6.14%.

For the compound `Nc1ncnc2c1ncn2[C@@H]1O[C@@H](CO)[C@H](O)[C@H]1O`, the activation was -9.84%.

`O=C(CS(=O)Cc1ccco1)NC/C=C\COc1cc(CN2CCCCC2)ccn1` (centres undefined): the activation is -5.08%. For `COc1cccc2c1C(=O)c1c(O)c3c(c(O)c1C2=O)C[C@@](O)(C(=O)CO)C[C@@H]3O[C@H]1C[C@H](N)[C@H](O[C@@H]2CCCCO2)[C@H](C)O1`, the Potency was 15.5 µM (active).

As to `CC[C@@H]([C@H](C)O)n1ncn(-c2ccc(N3CCN(c4ccc(OC[C@@H]5CO[C@@](Cn6cncn6)(c6ccc(F)cc6F)C5)cc4)CC3)cc2)c1=O`, the activation is 22.6%. Take `C[C@H]1O[C@H](O[C@H]2[C@H](O)[C@@H](O)[C@@H](O[C@H]3[C@H](O)[C@@H](O)C(O)O[C@H]3CO)O[C@H]2CO)[C@H](O)[C@@H](O)[C@H]1N[C@H]1C=C(CO)[C@@H](O)[C@H](O)[C@@H]1O` (some centres undefined): the activation is 140%.

For the compound `O=c1ccn([C@@H]2O[C@H](CO)[C@H](O)[C@H]2O)c(=O)[nH]1`, the activation was 8.95%.

For the compound `C[C@]12CC[C@H]3[C@@H](CCC4=CC(=O)CC[C@@]43C)[C@@H]1CC[C@@H]2C(=O)CO`, the activation was -5.86%. As for `Cc1ccccc1OCC(O)CO` (centres undefined), the activation was 13%. For the compound `CC(=O)NCC(=O)N1[C@H]2CC[C@H]1c1cc(Nc3ncc(C(F)(F)F)c(NC4CCC4)n3)ccc12`, the activation was 32.7%. In the case of `Cc1nc(C2CCCCC2)c(-c2ccc(S(N)(=O)=O)c(F)c2)o1`, the activation is 19.2%.

Consider `Nc1ccc(C(=O)O)c(O)c1`, for which the activation was 20.9%. For the compound `CC(C)C(=O)Nc1cccc(C(F)(F)F)c1`, the activation is -15.3%.

Turning to `CCCCC1(COC(=O)CCC(=O)O)C(=O)N(c2ccccc2)N(c2ccccc2)C1=O`, the activation is -7.34%. Turning to `Nc1ncnc2c1ncn2Cc1c(F)cccc1Cl`, the activation is -17.6%. In the case of `O=C1NC(=O)C(=Cc2ccc3nccnc3c2)S1`, the activation is -3.42%. Take `N#CC(=C1Nc2ccccc2S1)c1ccnc(OCc2ccc(CN3CCOCC3)cc2)n1`: the activation was -32.5%. Regarding `NC(=S)N/N=C/c1cccnc1`, the activation is 0.565%. As to `CC[N+](CC)(CCNC(=O)C(=O)NCC[N+](CC)(CC)Cc1ccccc1Cl)Cc1ccccc1Cl`, the activation is -9.6%.

As to `CC(C)(O)Cn1c(NC(=O)c2ccc(-c3cn[nH]c3)s2)nc2cc(CN3CCOCC3)ccc21`, the Potency is 3.85 µM (active).
